Measurements reported in PubChem BioAssay AID624101 (Broad Institute, 2012).
About 120 (0.17%) of roughly 70,000 compounds were called active. Many of the other results were omitted from the sample, so actives are more common in it than they were. Values without a mark were called inactive. Rule as the data show it: active = inhibition above about 34%; inconclusive = no clear call, values can overlap the other calls; inactive = below about 11%.
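Also: 0% = DMSO and 100% = no enzyme.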

These compounds were tested against Isocitrate dehydrogenase [NADP] cytoplasmic (Homo sapiens) (UniProt O75874) (assay: PubChem AID 624101). Conditions: IDH1 R132H reductase, diaphorase/resazurin fluorescence, 60 min; at 10 µM; hits give high values.
Chain of Isocitrate dehydrogenase [NADP] cytoplasmic (Homo sapiens) (O75874 whole entry R132H): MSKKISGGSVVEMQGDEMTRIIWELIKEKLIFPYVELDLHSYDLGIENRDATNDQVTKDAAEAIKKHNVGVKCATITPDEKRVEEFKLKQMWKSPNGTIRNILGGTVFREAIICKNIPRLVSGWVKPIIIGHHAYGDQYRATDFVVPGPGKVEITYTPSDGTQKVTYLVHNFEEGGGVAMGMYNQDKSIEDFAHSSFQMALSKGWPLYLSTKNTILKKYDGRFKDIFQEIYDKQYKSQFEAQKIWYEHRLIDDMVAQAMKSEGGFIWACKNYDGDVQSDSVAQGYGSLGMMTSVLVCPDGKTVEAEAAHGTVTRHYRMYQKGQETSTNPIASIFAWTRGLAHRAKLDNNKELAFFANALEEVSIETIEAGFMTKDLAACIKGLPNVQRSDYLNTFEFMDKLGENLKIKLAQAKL
With `CN(C)C(=O)C[C@@H]1C[C@@H]2c3cc(NC(=O)c4ccc5c(c4)OCO5)ccc3O[C@@H]2[C@H](CO)O1` the inhibition was -0.927%. `CO[C@H]1CN(C)C(=O)c2cc(NC(=O)C3CC3)ccc2OC[C@@H](C)NC[C@H]1C` gave an inhibition of -0.162%. `O=C(C[C@@H]1C=C[C@@H](NC(=O)c2ccccc2)[C@H](CO)O1)NCCc1ccncc1` gave an inhibition of 0.0765%. `CO[C@H]1CC[C@@H]2CCOc3c(C#N)cccc3C(=O)N(C)CCCC(=O)N(C)C[C@@H]1O2` was tested, and the inhibition was -0.199%. `Cc1noc(C)c1S(=O)(=O)Nc1ccc2c(c1)C(=O)N([C@H](C)CO)C[C@H](C)[C@H](CN(C)S(C)(=O)=O)OCCCC[C@H](C)O2` showed an inhibition of 2.45%. Work on `CN1CCN(C(=O)C[C@H]2C[C@@H]3c4cc(NC(=O)NC5CCCC5)ccc4O[C@@H]3[C@@H](CO)O2)CC1` yielded an inhibition of 0.0955%. Work on `CC(C)NC(=O)N[C@H]1CC[C@@H](CC(=O)NCc2ccc(Oc3ccccc3)cc2)O[C@@H]1CO` yielded an inhibition of -0.181%. Compound `O=C(C[C@@H]1CC[C@H](NS(=O)(=O)c2cccc(F)c2)[C@H](CO)O1)N1CCCCC1` has an inhibition of 0.0905%. For `COCC(=O)N(C)C[C@H]1Oc2cc(C#CC3CCCC3)ccc2S(=O)(=O)N([C@H](C)CO)C[C@@H]1C`, the inhibition was -1.42%. For `O=C(N[C@H]1CC[C@@H](CCNS(=O)(=O)c2cccc(Cl)c2)O[C@@H]1CO)c1ccccc1`, the inhibition was -0.277%. With `CCNC(=O)C[C@@H]1CC[C@H](NC(=O)NC2CCCCC2)[C@H](CO)O1` the inhibition was 0.102%. Work on `C[C@H](NC(=O)C[C@@H]1CC[C@@H](NC(=O)Cc2ccccn2)[C@@H](CO)O1)c1ccccc1` yielded an inhibition of 0.0085%. `O=C(NCC[C@@H]1CC[C@H](NC(=O)C2CC2)[C@@H](CO)O1)c1cc(Cl)cc(Cl)c1` showed an inhibition of 0.406%. For `O=C(Nc1cccc(Cl)c1)N[C@H]1CC[C@H](CCNC(=O)C2CCOCC2)O[C@H]1CO`, the inhibition was 0.082%. `O=C(C[C@@H]1C[C@@H]2c3cc(NC(=O)Cc4ccncc4)ccc3O[C@@H]2[C@H](CO)O1)NCc1cccc(F)c1` gave an inhibition of 0%. For `CO[C@H]1CN(C)C(=O)c2cc(NS(C)(=O)=O)ccc2OC[C@H](C)N(C(=O)C2CCCC2)C[C@H]1C`, the inhibition was 0.272%. `O=C(N[C@H]1C=C[C@@H](CC(=O)N2CCCCC2)O[C@@H]1CO)c1ccc2c(c1)OCO2` showed an inhibition of -0.0205%. Compound `COc1ccccc1CNC(=O)C[C@@H]1C[C@H]2c3cc(NC(=O)CN(C)C)ccc3O[C@H]2[C@@H](CO)O1` has an inhibition of -0.208%. `CO[C@H]1CN(C)C(=O)c2cc(NS(=O)(=O)c3ccccc3)ccc2OC[C@H](C)N(C(=O)NC(C)C)C[C@@H]1C` was tested, and the inhibition was 0.066%. In the case of `C[C@@H]1CN([C@@H](C)CO)S(=O)(=O)c2ccc(C#CCC3CCCC3)cc2O[C@@H]1CN(C)C`, the inhibition is reported as -1.79%. `O=C(N[C@H]1CC[C@@H](CCNS(=O)(=O)c2ccc(F)cc2)O[C@@H]1CO)c1ccccn1` was tested, and the inhibition was 0.234%. In the case of `C/C=C/c1ccc2c(c1)O[C@H](CN(C)C(=O)Cc1ccncc1)[C@@H](C)CN([C@@H](C)CO)S2(=O)=O`, the inhibition is reported as 37.6% (active). Work on `O=C(O)C[C@@H]1C[C@@H]2c3cc(NC(=O)NC4CCCC4)ccc3O[C@@H]2[C@H](CO)O1` yielded an inhibition of -0.0525%. `CO[C@H]1CN(C)C(=O)c2ccc(NS(=O)(=O)c3ccccc3C)cc2OC[C@H](C)NC[C@H]1C` gave an inhibition of -0.186%. `Cc1ccc(S(=O)(=O)N[C@H]2CC[C@H](CC(=O)NCc3ccccc3F)O[C@@H]2CO)cc1` showed an inhibition of -0.113%. For `O=C(C[C@H]1C[C@@H]2c3cc(NC(=O)CC4CC4)ccc3O[C@@H]2[C@H](CO)O1)NCc1cccnc1`, the inhibition was -0.193%. `C[C@@H](NC(=O)C[C@@H]1C=C[C@@H](NC(=O)CN2CCOCC2)[C@H](CO)O1)c1ccccc1` showed an inhibition of 0.081%. `O=C(C[C@@H]1CC[C@@H](NC(=O)C2CCOCC2)[C@H](CO)O1)Nc1ccc(-c2ccccc2)cc1` gave an inhibition of 0.222%. `COc1ccccc1-c1cn(CC[C@H]2CC[C@@H](NC(=O)CCN3CCCCC3)[C@@H](CO)O2)nn1` showed an inhibition of -0.639%. For `Cc1ccc(S(=O)(=O)NCC[C@H]2CC[C@H](NC(=O)c3ccccn3)[C@@H](CO)O2)cc1`, the inhibition was -0.44%. For `CN(C)CCCNC(=O)C[C@@H]1C=C[C@H](NC(=O)c2ccccc2F)[C@H](CO)O1`, the inhibition was 0.626%. In the case of `O=C(Nc1ccc(C(F)(F)F)cc1)N[C@@H]1CC[C@H](CCNC(=O)c2ccccc2F)O[C@H]1CO`, the inhibition is reported as 0.069%. `O=C(NCCCn1ccnc1)c1cnn2c(C(F)(F)F)cc(-c3ccccc3)nc12` was tested, and the inhibition was 42.5% (active). `CCCc1cn(CC[C@@H]2CC[C@H](NS(=O)(=O)c3ccccc3Cl)[C@H](CO)O2)nn1` showed an inhibition of -0.0115%. `CS(=O)(=O)Nc1ccc2c(c1)[C@H]1C[C@H](CC(=O)NC3CCCC3)O[C@@H](CO)[C@H]1O2` showed an inhibition of -0.18%. Compound `COCC(=O)Nc1ccc2c(c1)OC[C@H](C)N(C(=O)COC)C[C@@H](C)[C@H](OC)CN(C)C2=O` has an inhibition of -0.0515%. `O=C(C[C@H]1C[C@@H]2c3cc(NC(=O)c4cccnc4)ccc3O[C@@H]2[C@H](CO)O1)NCc1ccccn1` gave an inhibition of -0.419%. `O=C(Nc1ccc2c(c1)[C@@H]1C[C@H](CC(=O)N3CCOCC3)O[C@@H](CO)[C@@H]1O2)C1CCOCC1` showed an inhibition of -1%. `CCCN(C)C[C@H]1Oc2cc(C#CCC(C)C)ccc2S(=O)(=O)N([C@H](C)CO)C[C@H]1C` showed an inhibition of -4.36%. With `C[C@@H]1CN([C@@H](C)CO)S(=O)(=O)c2ccc(C#CCC3CCCC3)cc2O[C@H]1CN(C)Cc1ccc(C(=O)O)cc1` the inhibition was 0.74%. With `COc1ccccc1-c1cnc2c(c1)C(=O)N([C@@H](C)CO)C[C@H](C)[C@@H](CN(C)C(C)=O)O2` the inhibition was -1.01%. `COc1ccccc1-c1cn(CC[C@H]2CC[C@H](NC(=O)Cc3ccccn3)[C@H](CO)O2)nn1` was tested, and the inhibition was 0.087%. `CO[C@@H]1CN(C)C(=O)c2ccc(NC(=O)C3CCCC3)cc2OC[C@H](C)NC[C@@H]1C` gave an inhibition of -0.326%. Compound `CN(C)CC(=O)Nc1ccc2c(c1)[C@H]1C[C@H](CC(=O)NCc3ccccc3)O[C@@H](CO)[C@H]1O2` has an inhibition of -0.369%. Work on `O=C(NCC[C@@H]1CC[C@H](NS(=O)(=O)c2cccc(F)c2)[C@H](CO)O1)c1cnccn1` yielded an inhibition of -0.0355%. `COc1ccc(-c2cnc3c(c2)C(=O)N([C@@H](C)CO)C[C@@H](C)[C@H](CN(C)C(=O)C2CCCCC2)O3)cc1` gave an inhibition of -0.366%. With `O=C(Cc1ccncc1)NCC[C@H]1CC[C@@H](NC(=O)Nc2ccc(Cl)cc2)[C@@H](CO)O1` the inhibition was 0.092%. `CCC(=O)Nc1ccc2c(c1)OC[C@@H](C)N(CC1CC1)C[C@H](C)[C@H](OC)CN(C)C2=O` gave an inhibition of 0.102%. `O=C(C[C@@H]1C[C@@H]2c3cc(NC(=O)C4CCC4)ccc3O[C@@H]2[C@@H](CO)O1)NCc1ccccc1` gave an inhibition of 0.171%. `CCC(=O)N(C)C[C@H]1Oc2cc(C#CCC(C)C)ccc2S(=O)(=O)N([C@H](C)CO)C[C@H]1C` was tested, and the inhibition was -0.831%. Work on `COCC(=O)Nc1ccc2c(c1)OC[C@H](C)N(C(=O)c1cnccn1)C[C@@H](C)[C@H](OC)CN(C)C2=O` yielded an inhibition of 0.439%. `CC(=O)N(C)C[C@H]1Oc2cc(-c3ccc(C)cc3)ccc2S(=O)(=O)N([C@@H](C)CO)C[C@@H]1C` was tested, and the inhibition was 5.52%. With `C[C@@H]1CN([C@H](C)CO)S(=O)(=O)c2ccc(C#CCC3CCCC3)cc2O[C@H]1CN(C)Cc1ccc(C(=O)O)cc1` the inhibition was 45.9% (active). Work on `CCCC(=O)Nc1ccc2c(c1)C(=O)N(C)C[C@H](OC)[C@@H](C)CN(C(C)=O)[C@H](C)CO2` yielded an inhibition of 0.373%. Compound `COCC(=O)Nc1ccc2c(c1)C(=O)N(C)C[C@@H](OC)[C@@H](C)CN(C(=O)c1ccccc1)[C@@H](C)CO2` has an inhibition of 0.0325%. With `CO[C@@H]1CN(C)C(=O)c2ccc(NC(C)=O)cc2OC[C@@H](C)N(Cc2ccc(-c3ccccn3)cc2)C[C@H]1C` the inhibition was -0.357%. For `COc1cccc(-c2cn(CC[C@H]3CC[C@H](NC(=O)CN(C)C)[C@H](CO)O3)nn2)c1`, the inhibition was -0.376%. Work on `Cc1ccc(S(=O)(=O)NCC[C@@H]2CC[C@H](NC(=O)CC3CC3)[C@H](CO)O2)cc1` yielded an inhibition of -0.044%. With `COCc1cn(CC[C@H]2CC[C@H](NC(=O)c3ccncc3)[C@H](CO)O2)nn1` the inhibition was 0.111%. `CC(=O)N(C)C[C@@H]1Oc2cc(-c3cncnc3)ccc2S(=O)(=O)N([C@@H](C)CO)C[C@H]1C` gave an inhibition of 1.05%. Work on `C[C@H](O)C#Cc1ccc2c(c1)O[C@H](CN(C)Cc1ccccn1)[C@H](C)CN([C@H](C)CO)S2(=O)=O` yielded an inhibition of 1.79%. For `O=C(N[C@H]1CC[C@H](CCNS(=O)(=O)c2ccc(F)cc2)O[C@H]1CO)C1CCC1`, the inhibition was -0.096%.
